Pf growth 96h: P. falciparum growth inhibition at 96 hours | P. falciparum luciferase reporter growth, 96 h | Potency, µM (series often up to 28.7 µM), usual class: inhibitors | actives 6.9% (n = 320,000) | AID 504834
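Cell-based qHTS: luciferase-tagged P. falciparum in erythrocytes (2% hematocrit, 0.05% parasitemia final) incubated with compounds for 96 hours, 37 C, 5% CO2; luciferase detection reagent then added and luminescence measured.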
SARS PLpro yeast: inhibitors of SARS-CoV papain-like protease in yeast; S. cerevisiae expressing SARS-CoV PLpro, growth rescue; Potency, µM (top dose mostly 32.9 µM), actives largely listed as activators; actives 0.19% (n = 330,000); calls by dose curve; further: nearly all actives have a fitted effect of over 55% in size
AMA1-RON2 inh: AMA1-RON2 (P. falciparum) interaction inhibition; AlphaScreen AMA1-biotinylated RON2 peptide binding; Potency, µM (doses to about 58.2 µM), usual class: inhibitors; actives 0.2% (n = 360,000); further: nearly all actives have a fitted effect of over 45% in size
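AMA1 (3D7) with his tag at 25 nM final met compounds first, then biotinylated RON2 peptide at 25 nM; detection used donor plus acceptor beads, 10 µg/mL apiece, read by AlphaScreen after 30 min at room temperature.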
Pf growth 48h: inhibits P. falciparum growth in the first generation, 48 h; AID 504832; actives 5.9% (n = 310,000); Potency, µM (top dose mostly 28.7 µM), most hits filed as inhibitors; P. falciparum luciferase growth in erythrocytes, 48 h
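First compound was added to culture medium, then infected red cells at 0.1% parasitemia and 2% hematocrit (final). After incubation at 37 C under 5% CO2, luciferase detection reagent was dispensed and light output recorded.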
Of the large screens only hits and unclear results are named; the others gave an inactive call. In the library only some 9.4% were active in any assay of this set; here they are far more common. Unless noted, the call rests on the fitted dose curve; in most records, active means well fitted curve in the direction sought with a large enough effect; inconclusive means small, poorly fitted or top-dose-only effect, or another doubt; inactive means no such curve, though single readings can be large; an effect the other way counts as inactive or inconclusive.

O=C(O)c1ccccc1-c1ccc(/C=C/c2cc(C(F)(F)F)[nH]c(=O)n2)o1	none
COc1ccc(NC(=O)CN2CCN(CC(=O)Nc3ccccc3Cl)CC2)c(OC)c1	Pf growth 96h 15µM (no result: Pf growth 48h)
Cc1ccc2oc(C(=O)N(Cc3ccncc3)CC3CCCO3)c(C)c2c1 (centres undefined)	Pf growth 48h inconclusive
CC(C)Oc1ccc(C(=O)NC(=S)Nc2ccc(CN3CCOCC3)cc2)cc1	Pf growth 48h inconclusive
CCOC(=O)c1c(C)n(CC(O)CN(CC)CC)c2cc(Br)c(OC)cc12 (centres undefined)	Pf growth 96h 14.7µM, Pf growth 48h inconclusive
C=CCOc1ccc(/C=N/NC(=O)C(=O)Nc2ccccn2)cc1OC	Pf growth 96h 4.15µM
Cc1cc(C)c(S(=O)(=O)n2ccc(-c3ccc(OCCN(C)c4ccccn4)cc3)n2)c(C)c1	Pf growth 96h 7.38µM, Pf growth 48h 1.85µM
CCCCNC(=O)C(c1ccc(OCC(=O)OC)c(C(=O)OC)c1)N(CCOC)C(=O)CCCCCN1C(=O)NC(c2ccc(-c3ccccc3)cc2)C(C(=O)OCc2ccccc2)=C1C (centres undefined)	Pf growth 96h 1.7µM, Pf growth 48h 1.2µM (no result: AMA1-RON2 inh)
C=CC1CN2CCC1CC2[C@@H](OC(=O)c1ccc(OC)cc1)c1ccnc2ccccc12 (some centres undefined)	Pf growth 48h 2.94µM
CN(C)S(=O)(=O)c1cccc(NC(=O)COC(=O)/C=C/c2ccco2)c1	none
CNC(=S)N/N=C(\C)c1ccc(Cl)s1	Pf growth 96h inconclusive, SARS PLpro yeast inconclusive, Pf growth 48h inconclusive
Cc1ccc(C23CC4CC(CC(C(=O)NC(C)C(=O)O)(C4)C2)C3)cc1 (centres undefined)	none
COC(=O)CCCC1=CC2=C(c3ccccc3)C(=O)C(C)(OC(=O)C3CCCC3)C(=O)C2=CN1CC1CC1 (centres undefined)	Pf growth 96h 8.3µM, Pf growth 48h inconclusive
O=C(NC(CC(=O)N1CCN(c2ccccc2O)CC1)c1ccccc1)c1ccccc1Cl (centres undefined)	Pf growth 96h inconclusive, Pf growth 48h 10µM
O=C(NCCSCc1ccc(Cl)cc1)c1cccs1	Pf growth 96h 10µM, Pf growth 48h 3.3µM
COC(=O)c1ccccc1OCC(=O)N1CCN(c2ccc(F)cc2)CC1	none
N=c1c2c(-c3ccccc3)c(-c3ccccc3)n(Cc3ccco3)c2ncn1CCCn1ccnc1	Pf growth 96h inconclusive, Pf growth 48h 1.85µM
Cc1cc(-c2nnc(CCC(=O)NCc3cc(F)cc(C(F)(F)F)c3)o2)no1	none
Cc1ccc(-c2nnc(SCC(=O)Nc3ccc4c(c3)OCCO4)n2N)cc1	Pf growth 96h 10.4µM
Cc1ccc(NC(=O)CCCN2C(=S)NC(C)(C)CC2C)cc1 (centres undefined)	none
COc1ccc(CN2CCCN(C)CC2)c(OC)c1C	AMA1-RON2 inh inconclusive
O=C(NCCc1c[nH]c2ccccc12)C(=O)c1c[nH]c2ccccc12	Pf growth 96h inconclusive
CCOCCCn1c(=S)[nH]c2cc(C(=O)N3CCN(c4ccccc4)CC3)ccc2c1=O	Pf growth 96h 15µM
Cc1cccc(N2C(=O)SC(N(C)c3ccccc3)C2=O)c1 (centres undefined)	none
COc1cc(OC)c2nc(C)c3c(c2c1)N(c1ccc(O)cc1)CC3	Pf growth 96h 13.1µM, Pf growth 48h inconclusive
O=C(C1CCN(S(=O)(=O)c2ccccc2F)CC1)N1CCCC1	none
CCCCC(=O)Nc1ccc(NC(=O)C2CC2)cn1	AMA1-RON2 inh inconclusive
C[N+]1(C)[C@@H]2CC[C@H]1CC(OC(=O)C(c1ccccc1)c1ccccc1)C2 (some centres undefined)	Pf growth 96h 3.3µM, Pf growth 48h 2.3µM
Cc1nn(C)cc1CNCc1ccc(OCC(O)CN(C)Cc2ccccc2)cc1 (centres undefined)	Pf growth 48h inconclusive
O=S(=O)(Nc1ccc(Cc2ccncc2)cc1)c1ccc(Cl)s1	none
CCN(CC)C(=O)CSc1nc2c(sc(=S)n2CC)c(=O)n1-c1ccccc1	Pf growth 96h inconclusive (no result: Pf growth 48h)
CC1CCC2C(=O)N(c3ccc(NC4CCN(Cc5ccccc5)CC4)c([N+](=O)[O-])c3)C(=O)C2C1 (centres undefined)	Pf growth 48h 12µM
O=C(Cc1c(Cl)cccc1Cl)N1CCN(Cc2ccccc2)CC1	none
Cc1cc(C)c(/C=N/n2c(C)cc(C)c(C#N)c2=O)c(C)c1	Pf growth 96h 10µM, Pf growth 48h inconclusive
CCCCNC(=O)C(c1ccc(OCC(=O)OC)c(C(=O)OC)c1)N(CCc1ccccc1)C(=O)CCCCCN1C(=O)NC(c2ccc(-c3ccccc3)cc2)C(C(=O)OCc2ccccc2)=C1C (centres undefined)	Pf growth 96h 2.1µM, Pf growth 48h 1.9µM (no result: AMA1-RON2 inh)
CC(=O)c1ccc(S(=O)(=O)N(C)CCCC(=O)N2CCN(c3ncccn3)CC2)cc1	Pf growth 96h 12µM, Pf growth 48h inconclusive
CN(C)C(CNC(=O)CN1C(=O)NC2(CCCC2)C1=O)c1ccccc1 (centres undefined)	none
COc1ccc(Cc2cnc(N)nc2N)cc1OC	Pf growth 96h 3.8µM, Pf growth 48h 2.4µM (no result: SARS PLpro yeast, AMA1-RON2 inh)
Cc1nn(C)c(C)c1NC(=O)c1ccc(Cl)cc1	none (no result: Pf growth 96h)
CCOc1ccc2c(c1)OC(c1ccccc1)(C(F)(F)F)NC2=O (centres undefined)	Pf growth 96h 0.23µM, Pf growth 48h 1.7µM
COc1ccccc1CN1CCCC(N2CCN(c3ccccc3OC)CC2)C1 (centres undefined)	Pf growth 96h 4.7µM
CCCCCCCCN1C(=O)[C@H](CC(=O)NCCC(C)C)C[C@@]2(C(=O)OC)CC(C)(C)CC=C12	none (no result: Pf growth 96h, SARS PLpro yeast, Pf growth 48h)
O=C(O)C1CCN(c2c([N+](=O)[O-])cc(C(F)(F)F)cc2[N+](=O)[O-])CC1	none
CCOC(=O)C1=C(Cc2ccc(OC)cc2)C(=O)c2ccccc2C1=O	AMA1-RON2 inh inconclusive, Pf growth 48h 4.65µM (no result: Pf growth 96h)
CN1CCN(c2ccc(Cl)cc2NC(=O)c2ccc([N+](=O)[O-])cc2)CC1	Pf growth 96h inconclusive, Pf growth 48h inconclusive
O=C(NC(CC(=O)N1CCN(c2ccc([N+](=O)[O-])cc2)CC1)c1ccccc1)c1ccccc1Cl (centres undefined)	Pf growth 96h 12µM, Pf growth 48h inconclusive
COCCn1c(-c2ccc(Br)cc2)csc1=Nc1cccnc1	Pf growth 96h inconclusive, AMA1-RON2 inh inconclusive, Pf growth 48h inconclusive
OC(COc1ccc(CNCc2cccnc2)cc1)CN1CCc2ccccc2C1 (centres undefined)	Pf growth 48h inconclusive
O=C(CS(=O)(=O)c1cn(Cc2ccccc2Cl)c2ccccc12)N1CCOCC1	none
CCCCS/C(=C(/C#N)C(N)=O)c1cc2c([nH]1)CCCC2	AMA1-RON2 inh inconclusive, Pf growth 48h 2.94µM (no result: Pf growth 96h)
O=C(NC(Cc1ccccc1)C(=O)N1CCN(c2ccccc2O)CC1)c1ccccc1 (centres undefined)	Pf growth 96h 6.6µM, Pf growth 48h 8.3µM
Cn1c(SCc2nnc(-c3ccccc3Br)o2)nc2sc3c(c2c1=O)CCC3	Pf growth 48h inconclusive
